Source: PubChem (National Center for Advancing Translational Sciences (NCATS))
12-LOX inh: ALOX12 (human) lipoxygenase inhibition | purified 12hLO, xylenol orange hydroperoxide absorbance | Potency, µM (series often up to 108 µM), usual class: inhibitors | actives 1.1% (n = 580,000)
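Purified human 12hLO at 150 nM in 25 mM Hepes, 0.01% Triton X-100, pH 7.0, preincubated 15 min at room temperature with compound. Reaction started with 40 uM arachidonic acid, 30 min at room temperature. Hydroperoxide measured by Fe-xylenol orange, 573/405 nm absorbance ratio.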
HP1b chromo inh: inhibitors of HP1-beta chromodomain binding to methylated histone tails. AlphaScreen HP1-beta / biotin-H3K9me3 peptide binding. Potency, µM (titrated, usually from 114 µM), hits mostly inhibitors. actives 0.56% (n = 390,000); also: nearly all actives have a fitted effect of over 70% in size
Target sequence (P83916 whole entry, looked up): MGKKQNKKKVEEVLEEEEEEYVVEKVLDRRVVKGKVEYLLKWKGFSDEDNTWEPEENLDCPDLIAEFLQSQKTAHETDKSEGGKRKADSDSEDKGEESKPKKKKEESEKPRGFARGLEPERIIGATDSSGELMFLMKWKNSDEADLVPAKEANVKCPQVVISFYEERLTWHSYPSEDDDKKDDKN
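AlphaScreen: HP1-beta (50 nM) preformed 30 min with biotin-H3(1-18)K9me3 peptide (50 nM) in PBS pH 7.4, 0.01% Tween-20. Compound added for 30 min at RT, then streptavidin donor/nickel chelate acceptor beads (10 ug/mL) for 30 min.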
G9a inh: G9a (human) methyltransferase inhibition. G9a H3K9 monomethylation, AlphaScreen, 2 h. actives 8.8% (n = 350,000). Potency, µM (titrated, usually from 102 µM), actives largely listed as inhibitors; also: nearly all actives have a fitted effect of over 75% in size
Target sequence (Q96KQ7 913-1193 limits assumed): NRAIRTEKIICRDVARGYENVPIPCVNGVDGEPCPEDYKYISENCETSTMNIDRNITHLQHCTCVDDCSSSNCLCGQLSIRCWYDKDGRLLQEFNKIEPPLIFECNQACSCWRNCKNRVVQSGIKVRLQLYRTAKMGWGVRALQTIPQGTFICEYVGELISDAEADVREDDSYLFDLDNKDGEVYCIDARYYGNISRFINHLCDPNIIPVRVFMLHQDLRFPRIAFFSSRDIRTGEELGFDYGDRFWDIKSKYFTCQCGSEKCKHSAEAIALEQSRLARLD
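Quantitative HTS format: methyltransferase activity on a biotin-tagged H3K9 peptide is measured by AlphaScreen, using a rabbit anti-monomethyl-H3K9 antibody with streptavidin donor and anti-IgG acceptor beads. Final levels are 20 nM enzyme, 500 nM peptide, 20 uM SAM; 2 h RT.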
JMJD2A Tudor inh: inhibitors of human JMJD2A Tudor domain | O75164 | AlphaScreen JMJD2A-Tudor / H3K4me3 peptide binding | Potency, µM (top dose mostly 114 µM), actives largely listed as inhibitors | actives 4.4% (n = 390,000); also: nearly all actives have a fitted effect of over 50% in size
PLK1 PBD inh: inhibitors of human PLK1 polo-box domain binding. Plk1 PBD binding of FITC phosphopeptide, fluorescence polarization. Potency, µM, most hits filed as inhibitors. actives 2.8% (n = 360,000). AID 720504; also: series mostly up to about 57 µM; nearly all actives have a fitted effect of over 65% in size
BAZ2B inh: inhibitors of human BAZ2B bromodomain | actives 4.4% (n = 360,000) | Q9UIF8 | Potency, µM (doses to about 114 µM), most hits filed as inhibitors | AlphaScreen BAZ2B-H3K14Ac peptide displacement; also: nearly all actives have a fitted effect of over 60% in size
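AlphaScreen luminescence quantifies BAZ2B engagement of H3K14Ac peptide; the protein and biotinylated peptide are both at 50 nM final, buffer PBS pH 7.4 with 0.01% Tween-20, all steps at room temperature.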
Numbers stand for hits; i = inactive; ? = inconclusive; nt = no result given; [ ] = dose if it differs, or a comment. Compounds with a hit are over-represented: about 9% of the library has one in this group of screens. Calls follow the shape of the dose curve; as a rule, active = well fitted curve in the direction sought with a large enough effect; inconclusive = small, poorly fitted or top-dose-only effect, or another doubt; inactive = no such curve, though single readings can be large; an effect the other way counts as inactive or inconclusive.

SMILES | 12-LOX inh | HP1b chromo inh | G9a inh | JMJD2A Tudor inh | PLK1 PBD inh | BAZ2B inh
CCc1cc(Cn2nc(-c3ccccc3)cc2C(=O)NCc2cccs2)on1 | 8.9µM | i | i[2.33 µM] | i | i | i
O=C(CNC(=O)c1ccc(Cl)cc1)OCc1nc2ccccc2s1 | i | i | ? | i | i | i
Cc1ccccc1NC(=O)Cc1nc(COC(=O)Cc2ccccc2F)cs1 | i | i | i[12.7 µM] | i | i | i
COc1cc(C)c2c(c1C=O)Oc1c(c(C)c(O)c3c1C(O)OC3=O)OC2=O (configuration not stated) | ? | i | ? | 79.4µM | i | 79.4µM
COc1ccc(CCNC(=O)CSC2=NS(=O)(=O)c3cc(Cl)ccc3N2)cc1OC | i | i | i | i | i | i
Cc1ccc2nc(CN(C)C(=O)C3CCC(=O)N(C4CCCCCC4)C3)[nH]c2c1 (configuration not stated) | i | nt | nt | nt | nt | nt
CCN(c1ccc(NC(=O)CCNC(=O)c2ccco2)cc1)C(C)C | i | i | 5µM | i | i | i
CCCCN(C(=S)Nc1cccc(SC)c1)C1CCN(C(C)=O)CC1 | i | i | i | i | i | i
CCc1nnc(NC(=O)CSc2nnc(-c3ccccc3O)o2)s1 | i | ? | nt | i[11.4 µM] | 23.8µM | i
COc1ccc(/C=C2\C(=O)OCc3cc(OC)c(OC)cc32)cc1OC | i | i | i | ? | i | i
Cc1cc(O)c(C(=O)/C=C/c2ccccc2O)c(=O)o1 | i | i | 50µM | ? | 21µM | ?
CN1CCC(N(C)S(=O)(=O)c2ccc(NC(=O)COc3ccc(Br)cc3Cl)cc2)CC1 | ? | i | i[0.501 µM] | i | i | ?
CCOC(=O)C1=C(C)N(C)C(=S)NC1c1ccccc1 (configuration not stated) | i | i | i | i | i | i
O=[N+]([O-])c1ccc(/C=N/Nc2nc(N3CCCC3)nc(N3CCCC3)n2)o1 | i | i | i | i | i | i
Cc1nc(N2CCCCC2)ncc1C(=O)N1C[C@@H](CN(C)C)C[C@H](CO)C1 | i | nt | nt | nt | nt | nt
CCOC(=O)c1sc(=S)n(-c2ccccc2)c1N | i | ? | ? | i | i | i
Cc1ccc(Cn2c(CCCOc3ccc(Cl)cc3Cl)n[nH]c2=S)cc1 | 16µM | nt | nt | nt | nt | nt
S=c1[nH]nc(Cc2ccc(Br)cc2)n1/N=C/c1ccc(Cl)cc1 | ? | ? | ? | 79µM | 3.4µM | i
O=C(CCc1ccccc1)NC1C2CC3CC(C2)CC1C3 (configuration not stated) | i | i | i | i | i | i
c1csc(CNc2nc(-c3ccoc3)nc3ccccc23)c1 | 10µM | nt | ? | nt | nt | nt
COc1ccc(S(=O)(=O)NCC(c2ccco2)N2CCc3ccccc32)cc1 (configuration not stated) | i | ? | ? | ? | i | ?
Nc1nc(SCc2nnc(SCC(=O)O)n2-c2ccccc2)nc2sc3c(c12)CCCC3 | i | i | 79.4µM | i | i | i
CC(=O)Nc1ccc(NC(=O)CSc2ccc(C(F)(F)F)cc2[N+](=O)[O-])cc1 | i | i | 45µM | i | i | i
O=C(O)C(c1c[nH]c2cc(Cl)ccc12)N1CCN(C/C=C/c2ccccc2)CC1 (configuration not stated) | 44.7µM | nt | nt | nt | nt | nt
O=C(NCC(c1ccco1)N1CCc2ccccc2C1)c1ccccc1 (configuration not stated) | ? | i | i | i | i | i
SMILES | 12-LOX inh | HP1b chromo inh | G9a inh | JMJD2A Tudor inh | PLK1 PBD inh | BAZ2B inh
CC(C)(C)CN1C(=O)C(=O)NC[C@H]1Cc1ccc(O)cc1 | i | i | i | i | i | i
Cc1cc(C(=O)Nn2c(C)nc3ccccc3c2=O)ccc1[N+](=O)[O-] | i | i | i | i | i | i
COc1ccc(C2=CC3=C(Br)C(=O)C(C)(OC(=O)C4CCCC4)C(=O)C3=CO2)cc1 (configuration not stated) | nt | ? | i[12.7 µM] | 50µM | 24µM | 79µM
Cc1cccc(OCC(=O)N2CCN(C(=O)c3ccc([N+](=O)[O-])cc3)CC2)c1 | i | i | i | i | i | i
O=C(CSC1=NS(=O)(=O)c2cc(Cl)ccc2N1)Nc1ccccc1F | ? | i | i[2.33 µM] | i | i | i
Cc1cccc(NC(=O)CNC(=O)Cn2ncc(Cl)c(Cl)c2=O)c1C | nt | 71µM | nt | 45µM | ? | nt
Cc1ccc(S(=O)(=O)C/N=C(/NC(=S)N(c2ccccc2)c2ccccc2)c2ccccc2)cc1 | ? | i | 10µM | ? | ? | i
Cc1nnc(C)n1/N=C/c1ccccn1 | i | i | i | i | i | i
CCn1c(SCC(=O)Nc2ccc3c(c2)OCCO3)nnc1-c1cccs1 | i | i | i | i | i | i
CCOc1cc(C(=O)Nc2ncn[nH]2)cc(OCC)c1OCC | i | i | i | i | i | 56µM
COc1ccc(Cl)cc1NC(=S)NCCc1c[nH]c2ccccc12 | ? | i | ? | 50.1µM | i | 39.8µM
Cc1cccc(OCCC(=O)OCC(=O)c2cc3ccccc3o2)c1 | 50µM | nt | nt | nt | nt | nt
CC1(C)CC2(CC(c3ccccc3F)c3cc(Cl)c(O)cc3O2)NC(=S)N1 (configuration not stated) | 32µM | ? | ? | i[11.4 µM] | i | nt
CCCn1c(Cc2ccccc2)n[nH]c1=S | i | i | ? | 7.08µM | i | i
COc1cc2ccc(=O)oc2c(O)c1OCC=C(C)C | ? | i | 11µM | ? | i | i
CN(C)c1ccc(/C=C(\NC(=O)c2ccccc2)C(=O)NCCCN2CCOCC2)cc1 | i | i | nt | i | i | i
COc1ccc(C(=O)OCC(=O)c2ccc(CNC(C)=O)s2)cc1 | i | i | 10µM | i | i | i
COCCNC(=O)/C(C#N)=C\c1ccc(CNC(=O)C(=O)Nc2ccc(C)c(C)c2)o1 | i | i | i | i | i | i
O=C(Cc1ccc(Br)cc1)NCCc1ccc(Cl)cc1Cl | i | i | i | i | i | i
CN(C)c1ccc(Nc2ncnc3sc4c(c23)CCCC4)cc1 | i | 22µM | ? | 25µM | nt | 32µM
CCN(CC)CC(C)(C)NS(=O)(=O)c1ccccc1 | i | nt | nt | nt | nt | nt
N#CCCCSc1nnc(CSc2nc3ccccc3s2)n1-c1ccccc1 | i | i | ? | i | i | i
O=c1c(N2CCOCC2)c(N2CCOCC2)c1=O | i | i | nt | i | i | i
